# Compound activity (PubChem BioAssay)
# S-ASM inh: human S-ASM enzyme inhibition; AID 504937; placental ASM, HMU-PC fluorogenic substrate, 60 min; 340,000 tested, 0.006% active; Potency, µM (highest dose often 57.5 µM), without a hit: at the top dose activity change, negative = inhibition, usual class: inhibitors; also: potency is read from the fitted curve at half-maximal effect
#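 qHTS format. ASM enzyme prepared from human placenta hydrolyses the fluorogenic substrate HMU-PC0 (9 uM final) over 60 min at 37 °C after a 10 min compound preincubation.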
# hERG WT inh: inhibitors of human wildtype KCNH2 potassium channel. Q12809. U2OS, BacMam KCNH2, thallium flux FluxOr; hits give low values. activity change, % at 1.84 µM. 340,000 tested, 0.37% active. AID 720551;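 active = maximum activity change below -70%; inconclusive = maximum activity change between -70% and -50%; inactive = maximum activity change above -50%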; also: % is scaled to controls: 0 for no effect and ±100 for the full control effect
#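 U2OS cells transduced with wild-type KCNH2 virus are loaded with FluxOr dye for 45 min, and thallium flux is measured in kinetic reads before and after stimulation buffer. Rate constants are normalized to DMSO controls.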
# KCNH2 3.1 block: KCNH2 3.1 (human) potassium channel inhibition; activity change, % (tested at about 1.8 µM); U2OS KCNH2 3.1, thallium flux FluxOr; hits give low values; 340,000 tested, 0.95% active;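 active = maximum activity change below -70%; inconclusive = maximum activity change from -70% to -50%; inactive = maximum activity change above -50%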;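 also: thallium influx rate constant from kinetic fluorescence after stimulation buffer; % is scaled to controls: 0 for no effect and ±100 for the full control effect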
#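 Normalized rate constant (relative to positive and negative DMSO controls) derived from a 2 min kinetic fluorescence read after stimulation; U2OS cells expressing the 3.1 isoform via virus at 1.77 x 10^8 /mL.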
# Apoferritin bind: candidate novel general anesthetic via apoferritin binding; apoferritin/1-aminoanthracene competitive binding, fluorescence; Potency, µM (series often up to 77.5 µM), for the others: at the highest dose activity change, negative = displacement, hits mostly inhibitors; 350,000 tested, 0.074% active; AID 485281; also: potency is read from the fitted curve at half-maximal effect; % is scaled to controls: 0 for no effect and ±100 for the full control effect; nearly all actives have a fitted effect of over 20% in size
# Target sequence (P02791 2-175 limits assumed): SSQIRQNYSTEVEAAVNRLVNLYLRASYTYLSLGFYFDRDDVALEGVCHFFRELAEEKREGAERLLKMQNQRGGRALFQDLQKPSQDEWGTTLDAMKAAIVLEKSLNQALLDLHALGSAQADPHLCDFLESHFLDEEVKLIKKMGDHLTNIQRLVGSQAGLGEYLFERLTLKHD
#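 Read-out: endpoint 1-AMA fluorescence, excitation 380 nm and emission 535 nm, after compounds sit 10 min at room temperature with 10 uM horse-spleen apoferritin in 50% saturated 1-AMA/PBS. Values come from four-parameter Hill fits.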
# IDH1 R132H inh: blocks human mutant IDH1 R132H enzyme | Potency, µM (titrated, usually from 76.6 µM), for the others: at the top dose activity change, negative = inhibition, hits mostly inhibitors | O75874 | 390,000 tested, 0.093% active | IDH1-R132H enzyme, NADPH consumption, diaphorase/resazurin fluorescence; also: potency is read from the fitted curve at half-maximal effect; % is scaled to controls: 0 for no effect and ±100 for the full control effect; nearly all actives have a fitted effect of over 65% in size
# Target sequence (O75874 whole entry R132H, stated change not applied): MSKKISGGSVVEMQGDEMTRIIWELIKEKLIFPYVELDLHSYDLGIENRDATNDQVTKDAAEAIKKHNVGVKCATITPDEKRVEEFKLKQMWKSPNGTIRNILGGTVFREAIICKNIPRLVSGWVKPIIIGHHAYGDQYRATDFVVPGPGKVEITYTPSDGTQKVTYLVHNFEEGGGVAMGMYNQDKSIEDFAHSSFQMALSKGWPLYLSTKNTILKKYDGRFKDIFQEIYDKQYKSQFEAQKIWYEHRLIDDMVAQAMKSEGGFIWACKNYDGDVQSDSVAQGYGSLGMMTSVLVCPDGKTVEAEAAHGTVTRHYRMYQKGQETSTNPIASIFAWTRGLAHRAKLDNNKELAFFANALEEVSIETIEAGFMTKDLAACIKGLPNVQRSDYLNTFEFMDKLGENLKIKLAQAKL
#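 IDH1-R132H (0.5 ug/mL) preincubated 30 min with compound, then NADPH (0.016 mM) and alpha-KG (2 mM) added; 80 min at RT, pH 7.5. Remaining NADPH coupled via diaphorase/resazurin to fluorescence (540/590 nm); concentration-response curves normalized to no-enzyme control.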
# Starred values were filed as active, the others as inactive; i = inactive; ? = inconclusive; . = not tested or not shown; [ ] = remark or other dose. Only some compounds are listed: those with a hit (about 1.2% of all), similar ones and a draw of the others. Unless noted, calls follow the shape of the dose curve; as a rule, active = well fitted inhibition curve with a large enough effect; inconclusive = small, poorly fitted or top-dose-only effect; inactive = no such curve, though single readings can be large or run the other way.
SMILES,S-ASM inh,hERG WT inh,KCNH2 3.1 block,Apoferritin bind,IDH1 R132H inh
CC1(C)CCC(=O)N2CC[C@H]3C[C@H](OC(=O)Nc4ccccc4)C[C@@H]1[C@H]32,1%,-6,6,-11%,9%
Cc1ccc2cccc(NC(=O)c3ccc(-c4cccc(Cl)c4Cl)o3)c2n1,.,.,.,-5%,-11%
Cc1cc2c(cc1NS(=O)(=O)c1cccc(C#N)c1)n(C)c(=O)c(=O)n2C,.,.,.,-16%,9%
Cc1ccc2c(c1)-c1cc(C)nn1C(c1sccc1C)N2 (centres undefined),31%,-155*,2,63%,2%
O=C(COC(=O)CC12CC3CC(CC(C3)C1)C2)Nc1ncc(Cl)cc1Cl,-4%,1,-15,20µM*,8%
O=S(Cc1ccc(Br)cc1)Cc1nnc(SCc2ccc(Br)cc2)n1-c1ccccc1 (centres undefined),-17%,-16,-74*,46%,-1%
Cc1ccc(NC(=O)c2nc[nH]c2C(=O)Nc2ccc(C)cc2)cc1,2%,-192*,10,-4%,3%
CC(C)c1ccc(NC(=O)CSC2=Nc3ccccc3C3=NC(CC(=O)NCc4ccco4)C(=O)N23)cc1 (centres undefined),.,.,.,-23%,-13%
COC(=O)c1cccc(C23CC4(C2)[C@H](CN(CC2CCCCC2)[C@@H]4c2ccccc2)C3c2ccc(Cl)nc2)c1 (some centres undefined),.,.,.,-4%,.
CC(=O)NS(=O)(=O)c1cccnc1Nc1ccc(Cl)c(Cl)c1,-1%,-5,0,-15%,5%
Cc1cccc(C(=O)O)c1NC(=O)c1ccc(F)cc1,4%,-194*,0,4%,9%
O=c1[nH]c(SCc2c(F)cccc2Cl)nc2c1CCC2,.,.,.,-9%,.
O=C(NCCCNC(=O)c1ccccc1Br)c1ccccc1Br,2%,-4,-9,0%,-2%
CCOc1ccccc1CN1CCNC(=O)C1CC(=O)N(C)Cc1cnccn1 (centres undefined),8%,9,-115*,-4%,4%
CC1CN(C(=O)N2CCC(C(=O)NC3CCCCCC3)CC2)c2cc(Cl)ccc2O1 (centres undefined),.,.,.,-14%,-12%
CN(C)CCCOc1ccc(C(C)(C)c2ccccc2)cc1,0%,1,-1,16µM*,-2%
COc1ccc(OC)c(C2C(C#N)=C(N)Oc3c2c(C)nn3-c2cccc(Cl)c2)c1 (centres undefined),0%,4,-94*,1%,0%
CCCCCCCNC(=O)C1(CC2CC(c3ccc(Cl)cc3)=NO2)CCN(C(=O)CCCCCBr)CC1 (centres undefined),-25%,-89*,-83*,?,2%
CC1CC(C)CN(Cc2nc(N)nc(Nc3ccccc3)n2)C1 (centres undefined),1%,30,-31,-8%,0%
O=C(NCCCn1ccnc1)/C(=C\c1cccs1)NC(=O)c1ccccc1,1%,6,-45,-8%,8%
Cc1cccc(-n2c(SCC(N)=O)nc3c(c2=O)C2(CCCC2)Cc2ccccc2-3)c1,-9%,-2,3,-7%,-8%
Cc1nc(Oc2ccccc2C)c2oc3ccccc3c2n1,.,.,.,-14%,-8%
O=C(/C=C/c1ccccc1)N1CCN(C(=O)c2ccco2)CC1,0%,1,-96*,1%,1%
Cc1c(-c2ccccc2)oc2c(C(=O)N3CCN(c4ccc([N+](=O)[O-])cc4)CC3)cccc2c1=O,-18%,-103*,-71*,-7%,1%
O=C(NCc1nnc2c(C(F)(F)F)cc(Cl)cn12)c1ccc2c(c1)OCO2,0%,-160*,11,-21%,9%
SMILES,S-ASM inh,hERG WT inh,KCNH2 3.1 block,Apoferritin bind,IDH1 R132H inh
O=[N+]([O-])c1ccc(/C=N/Nc2nc(-c3ccccc3)c3cc(Br)ccc3n2)o1,-10%,-17,-101*,-10%,-1%
CC1CCC2C(=O)N3C(CCC(C)[C@H]3c3cccc(N4CCCC4=O)c3)C(=O)N2C1c1cccc(N2CCCC2=O)c1 (some centres undefined),.,.,.,-6%[15.3 µM],.
Cc1c(C(=O)N2CCC(C)CC2)c(S(=O)(=O)Nc2cccc(C(F)(F)F)c2)c(C)n1C,.,.,.,?,15%
CCc1cc(C=NC2CCCCC2)c(O)s1,-3%,-135*,11,?,6%
Cc1oc(-c2ccc(Cl)cc2)nc1CN1CCC(C(=O)N2CCN(Cc3ccccc3)CC2)CC1,1%,-2,-37,-9%,13%
Cn1c(=O)n(C)c2cc(N3CCOCC3)c(NS(=O)(=O)c3ccc(Br)cc3)cc21,.,.,.,-4%,25%
Cc1ccccc1NCC(=O)N/N=C/c1ccc([N+](=O)[O-])cc1,-1%,-12,-112*,?,4%
O=C(O)c1cc(-c2c[nH]c3ccccc23)nc2ccc3ccccc3c12,i,-15,-98*,3%,1%
CCCOc1ccc(CN2C(=O)C(=O)c3cccc(C)c32)cc1,.,.,.,32µM*,?
COc1cccc(C2CNC3(CCCC(C)C3)c3[nH]c4ccccc4c32)c1OC (centres undefined),-6%,-3,-31,10%,15%
COc1ccc(C)cc1-n1cnc2cc(C(=O)NC3CCCC3)ccc21,.,.,.,9%,8%
COc1ccc(CNCCC(c2ccc(OC)cc2)c2ccccc2OC)cc1 (centres undefined),-3%,-33,-72*,1%,0%
CN1CCN(CC(O)COC(c2ccccc2)c2ccccc2)CC1 (centres undefined),-2%,3,-1,-5%,13%
CSc1cccc(CN2CCC(CO)(Cc3ccccc3)CC2)c1,0%,1,-17,-6%,1%
CC(C)=CCCC(C)C1CC[C@@]2(C)C3=C(CC[C@@]12C)C1(C)CCC(O)C(C)(C)C1CC3 (some centres undefined),.,.,.,-18%,.
Cc1ccc(C(=O)ON=C2CCN(c3ccc([N+](=O)[O-])cc3)CC2)cc1,-7%,-109*,-103*,?,-4%
CCO/C=C/C(O)(CNC(=O)c1ccc(C(C)(C)C)cc1)C(F)(F)F (centres undefined),-1%,6,-72*,-17%,8%
COc1cccc2[nH]c3c(Cl)ncnc3c12,243%,-184*,0,155%,4%
Cc1nonc1OCCNCCNc1ccc([N+](=O)[O-])cc1Cl,-3%,27,-1,?,-8%
COc1ccc2c(C)cc(N3CCN(c4ccc(F)cc4)CC3)nc2c1,-7%,-35,-91*,-10%,5%
CN(N=O)C(=O)N[C@H]1C(O)C(O)C(CO)O[C@@H]1O (some centres undefined),.,.,.,1%,.
CCOCCCNC(=S)N1CCC(C(=O)c2ccc3c(c2)OCCO3)CC1,1%,2,-170*,-12%,6%
Cc1cc(C)cc(N(CC(=O)Nc2cc(C)ccc2C)S(=O)(=O)c2c(C)[nH]c(=O)[nH]c2=O)c1,1%,4,4,-6%,0%
COc1ccc(C(=O)Nc2nnc(SCc3cc(=O)n4cccc(C)c4n3)s2)cc1,.,.,.,-6%,3%
COc1ccc(-c2onc(C)c2C)cc1S(=O)(=O)N1c2ccccc2CC1C (centres undefined),.,.,.,0%,-15%
